Results filed as inconclusive are left out. Calls of active or inactive are those of the source. Unless noted, calls follow the shape of the dose curve; as a rule, active = well fitted curve in the direction sought with a large enough effect in the repeat runs; inconclusive = weak or mixed curves; inactive = no such curve, though single readings can be large; an effect the other way counts as inactive or inconclusive. Positions of bridges follow the written chain, without caps; N, C: chain ends. Non-standard residues stand in square brackets, D forms with d. Residues, ends and D or L forms follow the SMILES beside them. hArg = N=C(N)NCCCC[C@H](N)C(=O)O; Mpa = O=C(O)CCS
Experiments:
[1] = qHTS assay to identify small molecule agonists of the RXR signaling pathway - cell viability counter screen (AID 1159529);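 also: HEK 293T cells carrying an RXR-alpha UAS beta-lactamase reporter; series mostly up to about 77 µM; nearly all actives have a fitted effect of over 50% in size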
Summary of the method: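 Counter screen: CellTiter-Glo luminescence. Cells: RXR-alpha-UAS-bla HEK 293T. Medium: 2% charcoal-stripped FBS. Treatment: 16 h, 37 C. Reagent incubation: 30 min, RT.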

[2] = qHTS assay to identify small molecule antagonists of the retinoid acid receptor (RAR) signaling pathway - cell viability counter screen (AID 1159551); also: nearly all actives have a fitted effect of over 35% in size
Summary of the method: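 Following overnight attachment, C3RL4 reporter cells received DMSO-dissolved compounds and then retinol (1 uM final). Six hours later at 37 C, ATP content was measured by CellTiter-Glo luminescence.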

[3] = qHTS assay to identify small molecule antagonists of the retinoic acid receptor (RAR) signaling pathway (AID 1159552; also: nearly all actives have a fitted effect of over 50% in size)
Summary of the method: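 Antagonism of retinol-induced RARE reporter activity was measured in C3RL4 cells. Exposure to compounds and 1 uM final retinol lasted 6 hr at 37 C, with luminescence as endpoint.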

[4] = qHTS assay to identify small molecule agonists of the retinoic acid receptor (RAR) signaling pathway (AID 1159553)
Summary of the method: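 Cell line C3RL4, RARE luciferase reporter. Treatment: compounds in DMSO, 6 hr, 37 C, 5% CO2, after overnight plating. Detection: luminescence, 30 min RT after reagent.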

[5] = qHTS assay to identify small molecule antagonists of the estrogen related receptor (ERR) signaling pathway from Tox21 library - cell viability counter screen (AID 1224834); also: nearly all actives have a fitted effect of over 30% in size
Summary of the method: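 Viability readout (CellTiter-Fluor fluorescence, 30 min at 37 C) multiplexed with the ERR assay; cells treated 17.5 h at 37 C with compounds delivered in DMSO.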

[6] = molecular target: Luciferin 4-monooxygenase (Photinus pyralis) (UniProt P08659); experiment: qHTS assay to identify small molecule inhibitors of firefly luciferase (AID 1224835); also: series mostly up to about 120 µM; nearly all actives have a fitted effect of over 25% in size
Summary of the method: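 Quantitative HTS format; KM concentrations of both substrates. Purified P. pyralis FLuc activity quantified from luminescence images.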

[7] = qHTS assay to identify small molecule agonists of the constitutive androstane receptor (CAR) signaling pathway - cell viability counter screen (AID 1224836); also: series mostly up to about 92 µM; nearly all actives have a fitted effect of over 45% in size
Summary of the method: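 Double-stable HepG2 hepatoma cells (hCAR plus CYP2B6-2.2kb) are treated for 23 h at 37 C with test compounds in 15-point concentration series. PK11195 at 0.75 uM final is co-added. Cell viability is quantified by CellTiter-Fluor.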

[8] = molecular target: Nuclear receptor subfamily 1 group I member 3 (Homo sapiens) (UniProt Q14994); experiment: qHTS assay to identify small molecule agonists of the constitutive androstane receptor (CAR) signaling pathway (AID 1224839);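 also: HepG2 cells stably carrying human CAR and a CYP2B6 luciferase reporter; series mostly up to about 92 µM; nearly all actives have a fitted effect of over 15% in size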
Summary of the method: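 Readout: firefly luciferase luminescence via ONE-Glo. System: HepG2 double-stable for hCAR and CYP2B6-2.2kb. Conditions: 15-point compound titration, PK11195 at 0.75 uM final, 24 h incubation.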

[9] = qHTS assay to identify small molecule antagonists of the estrogen related receptor signaling pathway with the pleiotropic PPARgamma coactivator (PGC) from Tox21 10K library - cell viability counter screen (AID 1224840; active = well fitted cell-killing curve with a large enough effect in the repeat runs, not every such curve was filed as active; also: nearly all actives have a fitted effect of over 40% in size)
Summary of the method: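 Compounds in DMSO, alongside positive and negative controls, were pinned onto PGC/ERR cells (2,000 per well). Exposure lasted 17.5 hours at 37 C, followed by a 30-minute CellTiter-Fluor incubation and fluorescence reading.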

[10] = molecular target: Thyrotropin receptor (Homo sapiens) (UniProt P16473); experiment: qHTS assay to identify small molecule agonists of the thyroid stimulating hormone receptor (TSHR) signaling pathway (AID 1224843; calls by dose curve; also: nearly all actives have a fitted effect of over 45% in size)
Summary of the method: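 TSHR-expressing HEK293 cells (800 per well) were exposed to compounds for 30 min at room temperature. cAMP was then detected by HTRF competition with cAMP-d2 and anti-cAMP cryptate, read after 1 h at room temperature. Fifteen concentrations, triplicate.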

[11] = qHTS assay to identify small molecule agonists of the hypoxia (HIF-1) signaling pathway - cell viability counter screen (AID 1224844; calls by dose curve; also: nearly all actives have a fitted effect of over 50% in size)
Summary of the method: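 Luminescent ATP content (CellTiter-Glo, 30 min, room temperature) served as the viability measure in HRE-bla ME-180 cells exposed to compounds for 17 hrs in low-serum medium (0.5% dialyzed FBS).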

[12] = qHTS assay to identify small molecule agonists of H2AX (AID 1224845; active = well fitted activation curve with a large enough effect in the signal ratio in the repeat runs, not every such curve was filed as active; the % refers to the signal ratio)
Summary of the method: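 Wild-type CHO-K1 cells plated overnight, then exposed 3 hr at 37C to compounds at 15 concentrations (0.76% DMSO). Lysed, then HTRF anti-pH2AX(S139)-cryptate/anti-H2AX-d2 detection after 24 hr at room temperature; emissions 665 and 620 nm.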

[13] = qHTS assay to identify small molecule agonists of the hypoxia (HIF-1) signaling pathway (AID 1224846; active = well fitted activation curve with a large enough effect in the signal ratio in the repeat runs, not every such curve was filed as active; the % refers to the signal ratio)
Summary of the method: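 Measured by blue/green FRET after loading CCF4-AM: beta-lactamase expressed from a hypoxia response element in ME-180 cells. Test agents were delivered in DMSO and left 17 hrs; cells had been plated 5 hrs earlier in low-serum (0.5% dialyzed FBS) medium.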

[14] = qHTS assay to identify small molecule agonists of H2AX - cell viability counter screen (AID 1224847; calls by dose curve; also: top concentration of the series differs between compounds; nearly all actives have a fitted effect of over 30% in size)
Summary of the method: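 For this counter screen, overnight-attached CHO-K1 cells received test compounds (15 concentrations, 0.76% DMSO final); 3 hr later at 37C, CellTiter-Glo reagent was added and luminescence recorded after 30 min at room temperature.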

[15] = qHTS RealTime-Glo MT Cell Viability Assay in HepG2 cells - 24 hour (AID 1224867); also: nearly all actives have a fitted effect of over 50% in size
Summary of the method: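 Real-time, nonlytic viability: 600 HepG2 cells/well mixed with NanoLuc enzyme plus prosubstrate; 5 h settle, compound (DMSO) added by pintool; luminescence monitored over 40 h at 37 C.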

[16] = molecular target: Nuclear receptor subfamily 1 group I member 3 (Homo sapiens) (UniProt Q14994); experiment: qHTS assay to identify small molecule antagonists of the constitutive androstane receptor (CAR) signaling pathway (AID 1224838);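 also: HepG2 cells stably expressing hCAR with CYP2B6 luciferase reporter stimulated by CITCO; nearly all actives have a fitted effect of over 40% in size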
Summary of the method: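 Quantitative HTS in double-stable HepG2-CYP2B6-hCAR cells. After 4 h plating, cells get compound (15 concentrations) and CITCO at 50 nM final, incubate 24 h at 37 C, then ONE-Glo luminescence is read.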
% is scaled to controls: 0 for no effect and ±100 for the full control effect.

Chain of Luciferin 4-monooxygenase (Photinus pyralis) (P08659 whole entry, looked up): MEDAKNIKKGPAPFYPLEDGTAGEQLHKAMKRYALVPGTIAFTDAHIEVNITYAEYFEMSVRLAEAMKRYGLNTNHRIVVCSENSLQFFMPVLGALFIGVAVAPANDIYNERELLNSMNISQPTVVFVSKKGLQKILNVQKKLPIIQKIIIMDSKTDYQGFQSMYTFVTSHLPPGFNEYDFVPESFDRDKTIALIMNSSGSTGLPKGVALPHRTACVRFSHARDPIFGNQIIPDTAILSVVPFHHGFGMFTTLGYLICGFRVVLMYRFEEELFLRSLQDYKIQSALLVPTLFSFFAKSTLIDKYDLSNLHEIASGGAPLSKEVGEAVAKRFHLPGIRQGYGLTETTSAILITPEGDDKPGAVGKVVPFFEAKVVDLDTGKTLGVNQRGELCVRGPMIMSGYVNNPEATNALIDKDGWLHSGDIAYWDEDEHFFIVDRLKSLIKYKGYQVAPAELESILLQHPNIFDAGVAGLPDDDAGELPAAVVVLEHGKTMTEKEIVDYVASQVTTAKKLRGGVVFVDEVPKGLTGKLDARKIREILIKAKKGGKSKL
Chain of Thyrotropin receptor (Homo sapiens) (P16473 whole entry, looked up): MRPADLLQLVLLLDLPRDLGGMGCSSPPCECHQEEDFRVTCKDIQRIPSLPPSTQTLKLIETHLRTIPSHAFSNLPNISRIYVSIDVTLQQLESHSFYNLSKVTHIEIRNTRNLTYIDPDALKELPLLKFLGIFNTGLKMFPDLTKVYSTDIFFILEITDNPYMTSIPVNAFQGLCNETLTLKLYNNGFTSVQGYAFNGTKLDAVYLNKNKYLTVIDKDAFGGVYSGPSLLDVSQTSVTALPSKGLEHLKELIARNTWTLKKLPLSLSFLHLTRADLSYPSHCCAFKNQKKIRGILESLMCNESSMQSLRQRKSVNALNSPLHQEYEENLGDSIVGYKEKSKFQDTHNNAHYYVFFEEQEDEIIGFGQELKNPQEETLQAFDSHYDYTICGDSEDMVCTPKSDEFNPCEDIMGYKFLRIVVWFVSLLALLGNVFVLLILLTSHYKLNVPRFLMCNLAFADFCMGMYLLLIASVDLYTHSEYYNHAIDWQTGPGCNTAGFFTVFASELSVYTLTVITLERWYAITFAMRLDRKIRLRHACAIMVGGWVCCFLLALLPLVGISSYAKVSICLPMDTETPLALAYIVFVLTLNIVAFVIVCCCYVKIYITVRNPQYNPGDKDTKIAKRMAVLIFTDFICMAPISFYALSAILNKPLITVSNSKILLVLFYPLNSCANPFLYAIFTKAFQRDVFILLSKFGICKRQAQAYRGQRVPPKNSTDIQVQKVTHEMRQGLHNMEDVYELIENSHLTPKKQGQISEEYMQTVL
Chain of Nuclear receptor subfamily 1 group I member 3 (Homo sapiens) (Q14994 whole entry, looked up): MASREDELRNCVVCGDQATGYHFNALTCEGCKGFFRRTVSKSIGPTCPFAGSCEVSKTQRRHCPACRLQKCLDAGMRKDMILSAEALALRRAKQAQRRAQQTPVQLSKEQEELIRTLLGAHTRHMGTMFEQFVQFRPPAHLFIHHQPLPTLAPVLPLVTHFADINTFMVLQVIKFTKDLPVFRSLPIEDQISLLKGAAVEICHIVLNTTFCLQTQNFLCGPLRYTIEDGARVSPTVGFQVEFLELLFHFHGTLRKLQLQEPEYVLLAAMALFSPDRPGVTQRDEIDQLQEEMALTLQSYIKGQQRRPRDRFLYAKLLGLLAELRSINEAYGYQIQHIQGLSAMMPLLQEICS

CO/N=C(/C(=O)N[C@@H]1C(=O)N2C(C(=O)[O-])=C(C[n+]3ccn4ncccc43)CS[C@H]12)c1nsc(N)n1
inactive: outcome [1] | outcome [2] | outcome [3] | Potency [4] | outcome [5] | Potency [6] | outcome [7] | Potency [8] | outcome [9] | outcome [10] | outcome [11] | outcome [12] | outcome [13] | outcome [14] | outcome [15]

CN1CCOC(c2ccccc2)c2ccccc2C1 (configuration not stated)
inactive: outcome [1] | outcome [2] | outcome [3] | Potency [4] | outcome [5] | Potency [6] | outcome [7] | Potency [16] | Potency [8] | outcome [9] | outcome [10] | outcome [11] | outcome [12] | outcome [14] | outcome [15]

NC(=O)[C@@H]1CSSCCC(=O)N[C@@H](CCCCN=C(N)N)C(=O)NCC(=O)N[C@@H](CC(=O)O)C(=O)N[C@@H](Cc2c[nH]c3ccccc23)C(=O)N2CCC[C@H]2C(=O)N1 ([Mpa][hArg]GDWPC-NH2; disulfide 1-7)
inactive: outcome [1] | outcome [2] | outcome [3] | Potency [4] | outcome [5] | Potency [6] | outcome [7] | Potency [16] | Potency [8] | outcome [9] | outcome [11] | outcome [13] | outcome [14] | outcome [15]

CCCCCCCCCCCCCCCCCCOCCO
inactive: activity change, negative = cytotoxicity [1] -0.661% [at 15.8 µM] | activity change, negative = cytotoxicity [2] -1.36% [at 19 µM] | activity, negative = inhibition [3] -13.7% [at 19 µM] | Potency [4] | viability change, negative = cytotoxic [5] -3.06% [at 19 µM] | activity change, negative = inhibition [6] -2.69% [at 23.6 µM] | viability change, negative = cytotoxic [7] -7.83% [at 19 µM] | activity, negative = inhibition [16] -10.5% [at 19 µM] | activation [8] -0.275% [at 19 µM] | viability change, negative = cytotoxic [9] -0.639% [at 19 µM] | activation [10] -2.81% [at 19 µM] | activity change, negative = cytotoxicity [11] 16.8% [at 15.8 µM] | activation (H2AX phosphorylation) [12] -3.63% [at 31.6 µM] | activation [13] 0.444% [at 15.8 µM] | activity change, negative = cytotoxicity [14] -6.52% [at 31.6 µM] | activity change, negative = cytotoxicity [15] -2.19% [at 15.8 µM]

CC(N)CCCC(C)(C)O (configuration not stated)
inactive: outcome [1] | outcome [2] | outcome [3] | Potency [4] | outcome [5] | Potency [6] | outcome [7] | Potency [16] | Potency [8] | outcome [9] | outcome [10] | outcome [11] | outcome [12] | outcome [14] | outcome [15]

COc1ccc(CCO)cc1
inactive: outcome [1] | outcome [2] | outcome [3] | Potency [4] | outcome [5] | Potency [6] | outcome [7] | Potency [16] | Potency [8] | outcome [9] | outcome [10] | outcome [12] | outcome [13] | outcome [15]

O=C(O)[C@H](O)c1ccccc1
inactive: outcome [1] | outcome [2] | outcome [3] | Potency [4] | outcome [5] | Potency [6] | outcome [7] | Potency [16] | Potency [8] | outcome [11] | outcome [12] | outcome [13] | outcome [14] | outcome [15]

CO[C@@]1(NC(=O)Cc2cccs2)C(=O)N2C(C(=O)O)=C(COC(N)=O)CS[C@@H]21
inactive: outcome [1] | outcome [2] | outcome [3] | Potency [4] | outcome [5] | Potency [6] | outcome [7] | Potency [16] | Potency [8] | outcome [9] | outcome [11] | outcome [12] | outcome [14] | outcome [15]

C=Cc1ccc(C(C)(C)C)cc1
inactive: outcome [1] | outcome [2] | outcome [3] | Potency [4] | outcome [5] | Potency [6] | outcome [7] | Potency [16] | Potency [8] | outcome [9] | outcome [11] | outcome [12] | outcome [13] | outcome [14] | outcome [15]

— PubChem BioAssay (Tox21)
